From PubChem
Cruzain inh Det: cruzain (T. cruzi) inhibition with detergent; P25779; purified cruzain, Z-FR-AMC fluorescence, 0.01% Triton; Potency, µM, most hits filed as inhibitors; 0.43% of 200,000 active; note: nearly all actives have a fitted effect of over 40% in size
Target sequence (P25779 123-467 limits assumed): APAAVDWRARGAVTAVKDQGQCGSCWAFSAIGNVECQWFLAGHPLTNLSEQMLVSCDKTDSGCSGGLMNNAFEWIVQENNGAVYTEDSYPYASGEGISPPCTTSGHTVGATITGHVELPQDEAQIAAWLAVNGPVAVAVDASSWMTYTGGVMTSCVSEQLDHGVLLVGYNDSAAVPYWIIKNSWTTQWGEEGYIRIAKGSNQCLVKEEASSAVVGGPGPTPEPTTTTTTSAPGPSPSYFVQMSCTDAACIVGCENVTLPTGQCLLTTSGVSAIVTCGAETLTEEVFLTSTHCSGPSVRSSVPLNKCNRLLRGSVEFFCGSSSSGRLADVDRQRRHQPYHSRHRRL
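15 min RT preincubation of 1.5 nM cruzain with compound, then 2 uM Z-FR-AMC added; kinetic AMC fluorescence, 60 s delta. Triton X-100 0.01%, pH 5.5.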
Cruzain noTriton: cruzain (T. cruzi) inhibition without detergent | purified cruzain, Z-FR-AMC fluorescence, no detergent | AID 1476 | 2.3% of 200,000 active | Potency, µM, usual class: inhibitors; note: nearly all actives have a fitted effect of over 40% in size
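Detergent-free condition (0.00005% Triton X-100) in acetate buffer pH 5.5 with DTT. 1.5 nM enzyme and compound were pre-mixed 15 min, then 2 uM Z-FR-AMC substrate added; reaction progress from fluorescence change between first and third reads (60 s).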
Papain counter: blocks papain protease activity, flagging nonselective cruzain hits. purified papain, Z-FR-AMC fluorescence cleavage. 41% of 410 active. shares compounds with Cruzain inh Det. Potency, µM, actives largely listed as inhibitors; note: nearly all actives have a fitted effect of over 35% in size
Target sequence (P00784 whole entry, looked up): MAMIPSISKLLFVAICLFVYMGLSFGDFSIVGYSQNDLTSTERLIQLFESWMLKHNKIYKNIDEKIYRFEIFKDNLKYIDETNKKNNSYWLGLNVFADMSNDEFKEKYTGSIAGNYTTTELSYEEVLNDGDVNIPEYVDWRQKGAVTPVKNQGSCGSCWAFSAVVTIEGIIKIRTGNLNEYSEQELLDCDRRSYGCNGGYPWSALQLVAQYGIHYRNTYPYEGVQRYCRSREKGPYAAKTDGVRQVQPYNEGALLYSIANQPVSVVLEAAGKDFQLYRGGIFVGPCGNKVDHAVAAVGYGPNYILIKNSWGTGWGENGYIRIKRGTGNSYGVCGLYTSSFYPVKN
Each line names hits and unclear results; the compound was inactive in the other large screens (follow-up assays come after a bar, where shown). Rows were chosen to be rich in hits. Some 2.4% of all compounds tested hit in one or more screens of this group. Calls come from the whole dose curve; as a rule, active = well fitted curve in the direction sought with a large enough effect; inconclusive = small, poorly fitted or top-dose-only effect, or another doubt; inactive = no such curve, though single readings can be large; an effect the other way counts as inactive or inconclusive.

CC1(C)CC2C1CC[C@]1(C)CCC3C(C(=O)O)CC(=O)O[C@]32C1 (some centres not stated)	none
CCc1ccccc1N(CC)C(=O)c1cc2c(s1)-c1ccccc1SC2	none
COc1ccc(Nc2ncnc3c2cnn3-c2ccc(C)cc2C)cc1	none
Cc1ccc(CN2CCCn3nc(C(=O)NCC(C)c4ccccc4)cc3C2=O)cc1 (configuration not stated)	none
C/C(CC(=O)Nc1ccc(Cl)c(Cl)c1)=N\NC(N)=S	Cruzain inh Det 0.5µM, Cruzain noTriton 0.32µM | Papain counter inactive
Cc1ccc(N2CCn3c2nc2c3c(=O)n(CCCc3ccccc3)c(=O)n2C)cc1	none
CC(=O)Nc1cccc(NC(=O)Cc2csc(COc3cccc(C)c3)n2)c1	none
C[C@H]1[C@H](NC(=O)/C(=N/OC(C)(C)C(=O)O)c2csc(N)n2)C(=O)N1S(=O)(=O)O (stereo in doubt)	none
COc1ccc2nc(-n3c(C)ccc3C)sc2c1	none
O=C(Nc1nc2ccc(Cl)cc2s1)c1ccc(S(=O)(=O)N2CCCC2)cc1	none
CCc1ccc(N2C(=O)C(Cl)=C(N3CCOCC3)C2=O)cc1	none
COc1cccc(C2NC(=O)c3n[nH]c(-c4cccs4)c32)c1 (configuration not stated)	none
C/C(CC(=O)Nc1cc(Cl)ccc1Cl)=N\NC(N)=S	Cruzain inh Det 1µM, Cruzain noTriton 1µM | Papain counter 2.8µM
COC(=O)c1sccc1NC(=O)/C=C/c1ccc(Cl)cc1	none
O=C(NCc1ccc(F)cc1)c1cc2c(s1)-c1ccccc1SC2	Cruzain noTriton inconclusive
Cc1ccc2[nH]c(=O)c(CN(Cc3ccco3)Cc3nnnn3Cc3ccccc3)cc2c1	none (no result: Cruzain inh Det, Cruzain noTriton) | Papain counter inactive
Cc1ccccc1-n1c(C)cc(/C=C2/C(=N)N3C(c4ccccc4)=CSC3=NC2=O)c1C	Cruzain noTriton 3.2µM | Papain counter inactive
Cc1cccc(NC(=O)N2CCN3CCCCC3C2)c1C (configuration not stated)	none
O=C(CSc1nc(-c2cccs2)nc2cc(=O)[nH]n12)Nc1cccc(C(F)(F)F)c1	Cruzain noTriton inconclusive
Cc1ccc(NC(=O)Cn2c(=O)nc(-c3ccccc3)c3ccccc32)cc1	none
Cc1oc(=O)c(NC(=O)c2ccccc2)cc1C(=O)c1ccccc1	Cruzain inh Det 3.16µM, Cruzain noTriton 0.794µM | Papain counter inactive
COc1ccccc1NC(=O)Cn1c(=O)n(Cc2nc(C)no2)c(=O)c2cc3c(cc21)OCO3	none
Cc1cc(C)n(-c2nc3cc(Cl)ccc3nc2Nc2ccc(CC(=O)O)cc2)n1	none
O=C(Cn1c(C(=O)N2CCN(C3CCCCC3)CC2)cc2sccc21)c1ccccc1	none
CC1CCCC(C)N1C(=O)CSc1nnc(NC(=O)Cc2cccs2)s1 (configuration not stated)	none
CCC(C(=O)NC1CCCCC1)n1c(SCc2ccccc2F)nc2ccncc21 (configuration not stated)	Cruzain inh Det 13µM, Cruzain noTriton inconclusive | Papain counter 28µM
CC1(C)CC2CC(C)(CN2S(=O)(=O)c2ccc(C(=O)Nc3ccc(S(=O)(=O)N4CCOCC4)cc3)cc2)C1 (configuration not stated)	none
C[C@]12C=CC(=O)C=C1CC[C@@H]1[C@H]3C[C@@H](O)[C@](O)(C(=O)CO)[C@@]3(C)C[C@H](O)[C@]12F	none
O=C(NCCNC(=O)c1ccco1)c1cccc(F)c1	none
O=C(NC1CC(=O)N(c2ccc(F)cc2)C1)c1ccc2c(c1)OCO2 (configuration not stated)	none
CCc1ccccc1N(C)C(=O)c1cc2c(=O)oc3ccccc3c2s1	none
CN1C(=O)/C(=N\OC(=O)c2cccc3ccccc23)c2ccccc21	Cruzain inh Det 3.2µM, Cruzain noTriton 7.9µM | Papain counter 16µM
C=CCN(c1ccccc1OC)S(=O)(=O)c1cccc(C(=O)OCC(=O)c2c[nH]c3ccccc23)c1	none
CCOC(=O)C1=C(C)N=C2c3ccccc3C(=O)C2C1c1ccc(Cl)cc1 (configuration not stated)	none
CCSc1nnc(NC(=O)/C=C/c2ccc3c(c2)OCO3)s1	Cruzain inh Det 16µM, Cruzain noTriton 16µM | Papain counter inactive
CN(C)CCCNS(=O)(=O)c1ccc(N2CCC(c3ccc(Cl)cc3)=N2)cc1	Cruzain inh Det 32µM, Cruzain noTriton inconclusive | Papain counter 28µM
O=C(NCCCO)c1ccc2nc(-c3ccco3)c(-c3ccco3)nc2c1	none (no result: Cruzain inh Det, Cruzain noTriton) | Papain counter 28µM
Cc1ccc2nc(/N=C(\N)NC(=O)N3c4ccccc4Sc4ccccc43)nc(C)c2c1	Cruzain noTriton inconclusive
ClC1=C(Cl)C2(Cl)C3C4C=CC(C4)C3C1(Cl)C2(Cl)Cl (configuration not stated)	none
CCn1cc2nc(SCC(=O)Nc3ccccc3F)n(Cc3ccc(C)cc3)c(=O)c2n1	none
O=C(COC(=O)CNS(=O)(=O)c1ccc(F)c(F)c1F)Nc1ccc(OC(F)F)cc1	Cruzain inh Det 22µM, Cruzain noTriton inconclusive | Papain counter inactive
Cc1ccc2c(c1)c1c(c(=O)n(-c3ccccc3C)c(=O)n1Cc1ccccc1F)n2C	none
CCNc1ncc2nc(-c3ccc(OC)cc3)c(=O)n(CCOC)c2n1	none
COCC1=C2c3ccccc3[C@H](C[N+](=O)[O-])C(C(=O)OC)(C(=O)OC)CC2C2C(=O)N(c3ccccc3)C(=O)C2C1 (some centres not stated)	none
Cc1ccc(C)c(NC(=O)Cn2c(=O)n(Cc3ccc4c(c3)OCO4)c(=O)c3ccc(C(=O)NC4CCCCC4)cc32)c1	none
CC(C)(C)C(=O)O/N=C1/C(=O)N(c2ccccc2)c2ccccc21	Cruzain inh Det 1.58µM, Cruzain noTriton 20µM | Papain counter 25.1µM
Cc1nn2c(=O)cc(COC(=O)c3ccccc3NC(=O)C(C)Oc3ccccc3)nc2s1 (configuration not stated)	none
CCNc1nc(C#N)nc(Nc2ccccc2)n1	none (no result: Cruzain inh Det, Cruzain noTriton) | Papain counter 5.62µM
COc1ccccc1CN(Cc1cc2cc3c(cc2[nH]c1=O)OCCO3)Cc1nnnn1Cc1ccco1	Cruzain noTriton inconclusive
COC(=O)[C@@H]1C[C@H]1[C@@H](N)c1ccccc1	none
COc1ccc(OC)c(NC(=O)N2CCC3(CC2)Oc2ccccc2C(=O)N3Cc2ccccc2F)c1	none
CCOc1ccc2nc(NC(=O)c3nc(SC(C)C)ncc3Cl)sc2c1	none
O=C(N/N=C\c1ccccc1O)c1ccccc1O	Cruzain noTriton 32µM | Papain counter inactive
Clc1ccc2[nH]c3c(NCCCN4CCOCC4)ncnc3c2c1	Cruzain inh Det 16µM, Cruzain noTriton 13µM | Papain counter inactive
CCN1CCCC1Cn1c(-c2ccccc2)nc2c(N3CCOCC3)nc(C)nc21 (configuration not stated)	none
CCNC(=O)c1ccc2nc(-c3ccccc3)c(-c3ccccc3)nc2c1	none (no result: Cruzain inh Det, Cruzain noTriton) | Papain counter inactive
C/C(=N/S(=O)(=O)c1ccc(Cl)c(Cl)c1)OCC(C)(C)C	none
COc1ccccc1N1CCN(CC(O)COc2ccc(Cl)c(C)c2)CC1 (configuration not stated)	none
Cc1cccc(C(=O)Nc2ccc(C(=O)/C=C/c3cccnc3)cc2)c1	Cruzain noTriton inconclusive
COc1ccc(Oc2ncc3ncc(=O)n(C)c3n2)cc1	none
CN1C(=O)C2(c3ccccc31)N(c1cccc(F)c1)C(=O)CS2(=O)=O (configuration not stated)	none
Cc1cc(C)nc(NC(=NCCc2c[nH]c3ccccc23)NC(=O)c2ccco2)n1	Cruzain noTriton inconclusive
